# Screening data (PubChem)
# In the library only some 3.4% were active in any assay of this set; here they are far more common.
# PP5 inh = PP5 (human) phosphatase inhibition; purified PP5c, OMFP substrate fluorescence; inhibition, % at 6.7 µM; 320,000 compounds, 0.18% hits; AID 1987;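 active = inhibition above the campaign's mean inhibition across all tested compounds plus 3 SD, cut at about 9.5% in these data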;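 also: 0% = DMSO only and 100% = 100 µM cantharidin control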
# pPAFAH FP inh = inhibitors of human plasma PAF acetylhydrolase (pPAFAH); AID 463082; Q13093; inhibition, % at 3.39 µM; recombinant pPAFAH, FP-rhodamine probe fluorescence polarization; 330,000 compounds, 1.5% hits;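 active = inhibition above the mean inhibition across the screen plus 3 SD, cut at about 25% in these data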;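 also: inhibitors block binding of the rhodamine activity-based probe so polarization drops; 0% = enzyme with DMSO and 100% = wells lacking pPAFAH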
# PAFAH1B3 inh = inhibitors of human PAFAH1B3; Q15102; recombinant PAFAH1B3, FP-rhodamine probe, fluorescence polarization; inhibition, % at 3.39 µM; 340,000 compounds, 0.28% hits; AID 492972;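 active = inhibition above the screen-wide average of all tested compounds plus 3 SD, cut at about 25% in these data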;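 also: 0% = enzyme with DMSO only and 100% = wells lacking PAFAH1B3 protein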
# Target sequence (Q15102 whole entry, looked up): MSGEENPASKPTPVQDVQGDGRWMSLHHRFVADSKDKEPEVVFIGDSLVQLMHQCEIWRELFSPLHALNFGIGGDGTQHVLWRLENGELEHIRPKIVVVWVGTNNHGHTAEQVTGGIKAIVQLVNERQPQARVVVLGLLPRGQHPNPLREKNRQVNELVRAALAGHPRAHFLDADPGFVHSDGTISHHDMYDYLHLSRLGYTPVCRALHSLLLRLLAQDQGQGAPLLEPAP
# PAFAH1B2 FP inh = PAFAH1B2 (human) inhibition; P68402; recombinant PAFAH1B2, FP-rhodamine activity probe, fluorescence polarization; inhibition, % at 3.39 µM; 340,000 compounds, 1.2% hits; AID 492953;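 active = inhibition above the mean of all tested compounds plus 3 SD, cut at about 24% in these data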;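 also: 0% = enzyme with DMSO and 100% = wells lacking PAFAH1B2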
# PP1 inh = blocks human PP1-alpha phosphatase, a PP5 counter-screen. P62136. purified PP1alpha, OMFP fluorescence. 320,000 compounds, 0.9% hits. inhibition, % at 6.7 µM;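 active = inhibition above the mean inhibition of all tested compounds plus 3 SD, computed separately for each screening campaign, cut at about 15% in these data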
# Target sequence (P62136 whole entry, looked up): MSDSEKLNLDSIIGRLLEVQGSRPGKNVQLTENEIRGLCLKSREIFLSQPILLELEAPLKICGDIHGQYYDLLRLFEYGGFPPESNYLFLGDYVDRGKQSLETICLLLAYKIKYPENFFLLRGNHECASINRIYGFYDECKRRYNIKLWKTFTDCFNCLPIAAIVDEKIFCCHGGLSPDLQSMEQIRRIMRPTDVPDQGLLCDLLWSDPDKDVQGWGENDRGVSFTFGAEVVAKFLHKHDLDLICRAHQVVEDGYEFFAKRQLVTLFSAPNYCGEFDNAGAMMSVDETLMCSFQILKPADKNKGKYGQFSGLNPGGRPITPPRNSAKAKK
# PAFAH2 FP inh = PAFAH2 (human) inhibition; recombinant PAFAH2, FP-rhodamine activity probe, fluorescence polarization; 340,000 compounds, 0.99% hits; inhibition, % at 3.39 µM;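 active = inhibition above the mean over all tested compounds plus 3 SD, cut at about 30% in these data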;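 also: inhibitors block probe labeling of enzyme so polarization drops; 0% = enzyme with DMSO and 100% = wells lacking PAFAH2 protein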
# The depositor's hits bear a star; nt = not tested or not shown.
SMILES,PP5 inh,pPAFAH FP inh,PAFAH1B3 inh,PAFAH1B2 FP inh,PP1 inh,PAFAH2 FP inh
COc1cc2nc(CN3CCN(S(=O)(=O)c4ccc(C)c(C)c4)CC3)[nH]c(=O)c2cc1OC,3.8,6.5,6.8,5.1,-2.1,5.5
CCn1c2ccccc2c2cc(NC(=O)c3ccccc3-c3ccccc3C(=O)O)ccc21,3.9,33.3*,9.8,12.5,5.4,8.8
Cc1ccc(S(=O)(=O)NC(=O)NCc2ccc(F)cc2)cc1,-2.6,2.0,4.0,13.9,-2.2,-6.8
Cn1c(=O)c(C#N)c(-c2ccc(F)cc2)c2cc(C(=O)c3cc(Cl)cc(Cl)c3O)cnc21,3.6,26.2*,7.7,6.6,13.1,13.9
O=C(N/N=C/c1cn(-c2cccs2)nc1-c1ccccc1)c1ccccc1Cl,4.0,-16.2,-18.1,-15.6,0.7,-21.8
O=C(NNc1cc(Br)c(O)c(Br)c1)c1ccccc1,1.2,12.3,-0.7,9.1,-2.0,51.7*
COc1ccc(/C(N)=N/OC(=O)CSc2ccc(C)cc2)cc1OC,5.2,4.7,1.0,63.5*,-1.2,4.6
Cc1ccc(S(=O)(=O)N2[C@@H](c3ccccc3)C(C(=O)O)=CC[C@H]2c2cccs2)cc1,1.8,2.8,1.3,25.4*,0.0,2.8
CN(c1ccc(C(=O)NC2CCCC2)cc1)S(=O)(=O)c1ccccc1,-1.4,2.7,0.2,-1.3,-3.2,9.6
Cc1ccc(C(C)NC(=S)NCc2ccc(F)cc2)c(C)c1 (stereo not drawn),5.7,5.6,-1.7,15.3,-1.1,-7.9
COC(=O)c1c(N)c(C#N)c2n1CCCCC2,-1.0,2.6,6.5,2.0,-0.6,-3.8
COc1ccc(NS(=O)(=O)c2cccc(NC(=O)C34CCC(CC3)C4)c2)cc1,6.1,26.0*,4.0,7.3,1.8,9.9
CC1CN(C(=O)COC(=O)c2cc(Cl)ccc2[N+](=O)[O-])CC(C)O1 (stereo not drawn),-0.2,3.9,-0.1,2.5,1.5,-1.2
Cc1csc2nc(O)c(C(=O)NCCC3=CCCCC3)c(=O)n12,-1.4,0.0,-2.7,5.4,14.6,-0.3
CCOc1cc(/C=C(/C#N)c2ccc(F)cc2)ccc1OCc1ccc(C(=O)O)o1,3.9,9.5,-1.0,31.9*,1.4,-5.1
Cc1cc(NC(=O)COC(=O)CSCc2ccc(Cl)c(Cl)c2)no1,3.1,31.1*,4.8,-0.5,-0.5,6.8
COc1cc(/C=N/NC(=O)CSc2ccccn2)ccc1O,-1.5,1.2,-3.2,-2.2,-2.1,3.0
COc1ccc(CN(C(=O)Cc2c[nH]c3ccccc23)C(C(=O)NC2CCCCC2)c2ccc(C)o2)cc1 (stereo not drawn),7.5,-2.5,-0.5,13.8,16.9*,1.2
COc1cc(/C=N/NC(=O)CCn2c3ccccc3c3ccccc32)ccc1O,8.3,14.4,8.0,3.4,1.6,-4.9
Cc1ccc(S(=O)(=O)N2CC(C(=O)O)=CC[C@H]2c2ccc3c(c2)OCO3)cc1,0.5,1.4,3.8,7.0,-1.6,3.4
Cc1ccc(NS(=O)(=O)c2ccc(C(=O)NCc3ccncc3)cc2)cc1,4.2,26.4*,2.1,6.9,-3.3,3.6
Cn1c2ccccc2c2cc(/C=N/NC(=O)c3cc(O)cc(O)c3)ccc21,4.2,29.6*,16.3,24.9*,2.7,-34.2
O=S(=O)(Nc1cc2nc3ccccc3nc2n1Cc1ccccc1)c1ccc(Cl)cc1,9.5,14.2,62.6*,46.8*,12.6,66.4*
COc1ccc(OC)c(Nc2nc(NCc3ccco3)c3ccccc3n2)c1,4.2,25.5*,12.7,2.6,10.0,-0.7
O=C(CN1CSCC1=O)N1CCN(S(=O)(=O)c2ccc(Cl)cc2)CC1,-0.5,1.8,12.1,28.6*,-6.1,-2.8
SMILES,PP5 inh,pPAFAH FP inh,PAFAH1B3 inh,PAFAH1B2 FP inh,PP1 inh,PAFAH2 FP inh
C=CCc1cccc(/C=N/NC(=O)CNc2ccccc2OC)c1O,3.6,12.7,8.5,4.5,-1.0,11.2
Cc1ccc2nc(CSc3nc(C)cc(C)c3C#N)[nH]c2c1,1.8,26.4*,3.9,4.9,-0.2,-3.1
CC(=O)C1=C(O)C(=O)N(Cc2ccccc2)C1c1ccc(Cl)cc1 (stereo not drawn),-0.3,-3.4,2.9,29.0*,5.4,7.5
Cc1ccc(NC(=O)CCCCCN2C(=O)[C@@H]3Cc4ccccc4CN3C2=O)cc1,2.8,2.6,7.0,28.3*,-0.9,8.7
CC1(C)CC(=O)C(CS(=O)(=O)c2ccccc2)=C(O)C1,-0.8,-0.3,4.1,1.6,-1.2,-2.0
O=C(CSc1nnc(-c2cccnc2)n1-c1ccccc1)Nc1ccccn1,1.6,-5.3,3.0,-1.1,-4.4,0.2
O=C(COC(=O)c1cc(Br)ccc1O)NNC(=O)c1ccc([N+](=O)[O-])cc1,0.0,7.0,3.4,-3.5,0.8,-1.1
CCOc1cc(C(=S)N2CCOCC2)ccc1OS(=O)(=O)c1ccc(OC)cc1,1.1,3.0,6.0,0.6,0.6,-0.6
CCC(C(=O)NC1CCCC1)N(C(=O)c1snc(C(N)=O)c1N)c1ccc(OC)c(OC)c1 (stereo not drawn),-1.1,0.3,3.5,-2.2,-1.8,0.2
Cc1ccc(N=Nc2ccc3ccccc3c2O)cc1,-3.1,-1.4,52.4*,86.4*,-2.5,34.8*
Cc1ccc(S(=O)(=O)N2[C@@H](c3ccc(C(C)(C)C)cc3)C(C(=O)O)=CC[C@H]2c2ccc(Cl)c(Cl)c2)cc1,nt,18.7,-7.6,75.9*,nt,-6.5
CCOc1ccc(C2C(C(=O)c3ccc(C)o3)=C(O)C(=O)N2c2nc(C)c(C(=O)OC)s2)cc1 (stereo not drawn),2.6,3.2,3.4,-5.6,17.0*,-10.5
O=C(COC(=O)c1cc[n+]([O-])cc1)Nc1ccc(SC(F)F)cc1,-0.5,10.3,-10.3,-2.1,-3.0,-5.5
Cc1nnc(SCC(=O)N2CCN(S(=O)(=O)c3ccc(Cl)cc3)CC2)[nH]c1=O,5.0,-6.4,2.8,29.6*,-5.7,4.5
